Drawing on PubChem BioAssay (Tox21), this text covers Potency and outcome for 25 compounds.

Assay [1] can be described thus: qHTS assay to identify small molecule antagonists of the glucocorticoid receptor (GR) signaling pathway - cell viability counter screen (AID 720693). Also: nearly all actives have a fitted effect of over 55% in size. Also: potency is read from the fitted curve at half-maximal effect. For orientation: qHTS replaces the single test concentration by a dilution series.
Assay [2] is described as follows: qHTS assay for identifying genotoxic compounds that show differential cytotoxicity against isogenic chicken DT40 cell lines with known DNA damage response pathways - wild type cell line (AID 743012). Also: nearly all actives have a fitted effect of over 60% in size. Also: potency is read from the fitted curve at half-maximal effect. The essentials:
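First, wild type DT40 cells were plated at 300 per well and equilibrated about 0.5 h at 37 C/5% CO2. Next, compounds in DMSO were added and exposure lasted 40 h. Finally, CellTiter-Glo was added for 30 min at room temperature and luminescence recorded.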

Assay [3] in a line: qHTS assay for identifying genotoxic compounds that show differential cytotoxicity against isogenic chicken DT40 cell lines with known DNA damage response pathways - Rev3 mutant cell line (AID 743014). Also: nearly all actives have a fitted effect of over 55% in size. Also: potency is read from the fitted curve at half-maximal effect.
A short description of assay [4]: qHTS assay for identifying genotoxic compounds that show differential cytotoxicity against isogenic chicken DT40 cell lines with known DNA damage response pathways - Rad54/Ku70 mutant cell line (AID 743015). Also: nearly all actives have a fitted effect of over 60% in size. Also: potency is read from the fitted curve at half-maximal effect.
Assay [5] in a line: qHTS assay to identify small molecule antagonists of the androgen receptor (AR) signaling pathway - cell viability counter screen (AID 743033; also: nearly all actives have a fitted effect of over 45% in size).
In assay [6] the target is Androgen receptor (Homo sapiens) (UniProt P10275). The assay is described as follows: qHTS assay to identify small molecule antagonists of the androgen receptor (AR) signaling pathway (AID 743035; active = well fitted inhibition curve with a large enough effect in the signal ratio in the repeat runs, not every such curve was filed as active; the % refers to the signal ratio; also: potency is read from the fitted curve at half-maximal effect). In outline:
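Beta-lactamase FRET read (2 h RT incubation with LiveBLAzer B/G) following 16 h of compound plus R1881 treatment of AR-UAS-bla HEK293 cells, which had been pre-incubated 4 h at 37C.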

Assay [7] shares this target. The assay is described as follows: qHTS assay to identify small molecule agonists of the androgen receptor (AR) signaling pathway using the MDA cell line (AID 743040; also: nearly all actives have a fitted effect of over 20% in size). The essentials:
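Luminescence from ONE-Glo, read after 30 min at room temperature, reflects MMTV-driven luciferase in MDA-kb2 cells (AR- and GR-responsive). Treatment lasted 16 h at 37C, 0% CO2.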

A short description of assay [8]: qHTS assay to identify small molecule antagonists of the androgen receptor (AR) signaling pathway using the MDA cell line - cell viability counter screen (AID 743041; also: nearly all actives have a fitted effect of over 45% in size). In outline:
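Viability counter screen run alongside the AR antagonist reporter: cells seeded 5 h before compound, R1881 added, 16 h incubation at 37C without CO2, fluorescent CellTiter-Fluor signal quantified.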

Assay [9] deals with Androgen receptor (Homo sapiens) (UniProt P10275). The assay is described as follows: qHTS assay to identify small molecule antagonists of the androgen receptor (AR) signaling pathway using the MDA cell line (AID 743042; also: nearly all actives have a fitted effect of over 55% in size). The essentials:
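MDA-kb2 cells (human breast carcinoma, stably carrying an MMTV-luciferase reporter responsive to AR and GR) were plated at 3,000 cells/well and preincubated 5 hr at 37C, then given compound plus R1881 agonist for 16 h. ONE-Glo luminescence was read.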

The target is the same in assay [10]. The assay is described as follows: qHTS assay to identify small molecule agonists of the androgen receptor (AR) signaling pathway (AID 743036; active = well fitted activation curve with a large enough effect in the signal ratio in the repeat runs, with a control signal flat, not every such curve was filed as active; the % refers to the signal ratio). In outline: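 Cell-based FRET reporter assay: HEK293 line with a UAS-beta-lactamase construct, compounds added in DMSO, 16 h exposure at 37C, then 2 h substrate step at room temperature and fluorescence intensity read.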

The structures appear in SMILES notation. Records with an inconclusive call do not appear. The source made the active and inactive calls. Unless noted, calls follow the shape of the dose curve; as a rule, active = well fitted curve in the direction sought with a large enough effect in the repeat runs; inconclusive = weak or mixed curves; inactive = no such curve, though single readings can be large; an effect the other way counts as inactive or inconclusive.

Sequence of Androgen receptor (Homo sapiens) (P10275 whole entry, looked up): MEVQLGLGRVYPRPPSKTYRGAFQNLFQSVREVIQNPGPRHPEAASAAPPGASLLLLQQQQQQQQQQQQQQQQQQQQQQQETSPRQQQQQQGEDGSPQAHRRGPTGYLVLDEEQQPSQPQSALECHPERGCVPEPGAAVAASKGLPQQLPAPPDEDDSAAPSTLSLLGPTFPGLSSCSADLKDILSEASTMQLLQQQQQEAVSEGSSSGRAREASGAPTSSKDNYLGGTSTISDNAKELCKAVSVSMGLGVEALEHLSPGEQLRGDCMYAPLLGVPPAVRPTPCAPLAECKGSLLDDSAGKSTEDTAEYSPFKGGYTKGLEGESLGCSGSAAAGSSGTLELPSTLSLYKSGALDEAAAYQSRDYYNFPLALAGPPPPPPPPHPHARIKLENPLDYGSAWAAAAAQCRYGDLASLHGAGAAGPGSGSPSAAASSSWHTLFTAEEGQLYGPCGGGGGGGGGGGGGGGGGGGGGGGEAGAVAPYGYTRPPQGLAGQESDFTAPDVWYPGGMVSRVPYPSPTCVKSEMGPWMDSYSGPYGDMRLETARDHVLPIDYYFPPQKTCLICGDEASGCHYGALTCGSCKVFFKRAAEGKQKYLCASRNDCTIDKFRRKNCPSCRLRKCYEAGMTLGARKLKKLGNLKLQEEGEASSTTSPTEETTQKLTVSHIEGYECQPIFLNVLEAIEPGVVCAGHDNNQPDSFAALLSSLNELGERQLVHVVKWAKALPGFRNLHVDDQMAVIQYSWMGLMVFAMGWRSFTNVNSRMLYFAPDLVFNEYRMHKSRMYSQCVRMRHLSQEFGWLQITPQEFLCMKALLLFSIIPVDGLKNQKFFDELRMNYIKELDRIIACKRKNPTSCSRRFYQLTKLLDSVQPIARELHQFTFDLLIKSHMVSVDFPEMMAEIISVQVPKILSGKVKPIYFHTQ

As to `Cc1nc2sccn2c(=O)c1CCN1CCC(=C(c2ccc(F)cc2)c2ccc(F)cc2)CC1`, the Potency result in [1] and in assay [5] was “inactive” throughout. The Potency is 7.5 µM (active) in assay [2], 13.3 µM (active) in assay [3] and 13.3 µM (active) in assay [4].
As to `NC(=O)c1ccccc1C(N)=O`, the Potency entry in assay [1], in assay [2], in [3], in assay [4], in assay [5] and in [6] was “inactive” in each case. The Potency result in assay [8] and in [9] was “inactive” in each case. In [7], the compound was classed as inactive.
As to `Nc1ccc(F)cc1F`, the Potency entry in [1], in assay [2], in assay [3], in [4], in [5] and in assay [6] was “inactive” each time. Moreover, the Potency entry in assay [8] and in assay [9] was “inactive” throughout. Besides, the compound was called inactive in [10] and in assay [7].
Consider `O=C(O)c1ccncc1`, for which the Potency entry in [1], in [2], in assay [3], in assay [4], in assay [5] and in [6] was “inactive” each time. Also, the Potency entry in assay [8] and in assay [9] was “inactive” throughout. Besides, the outcome in [10] and in [7] was inactive.
Regarding `C=CC(C)CCC=C(C)C` (stereo unspecified), the Potency result in assay [1], in assay [2], in [3], in assay [4], in assay [5] and in assay [8] was “inactive” throughout.
`CCOc1ccccc1O`: the Potency entry in [1], in [2], in assay [3] and in assay [4] was “inactive” in each case.
With `CC[C@H](NC(C)C)[C@H](O)c1ccc(O)c2[nH]c(=O)ccc12`, the Potency entry in assay [1], in assay [2], in assay [3], in [4], in [5] and in assay [6] was “inactive” each time. The Potency entry in assay [8] and in assay [9] was “inactive” each time. Besides, the compound was called inactive in assay [10] and in assay [7].
For `CC1(COc2ccc(CC3SC(=O)NC3=O)cc2)CCCCC1` (stereo unspecified), the Potency is 23.9 µM (active) in [1], 10.6 µM (active) in assay [2], 23.7 µM (active) in assay [3] and 11.9 µM (active) in [4]. In addition, in assay [5], the Potency result is “inactive”.
With `CCCOC(C)=O`, the Potency result in assay [1], in assay [2], in [3], in assay [4], in assay [5] and in assay [8] was “inactive” throughout. The Potency entry in assay [9] was “inactive”. Besides, the compound was classed as inactive in assay [10] and in assay [7].
For `CCc1ccc(C(=O)C(C)CN2CCCCC2)cc1` (stereo unspecified), the Potency entry in assay [1] and in assay [5] was “inactive” each time. Further, the Potency in [2] is 11.9 µM (active); in assay [3], 11.9 µM (active); in assay [4] it was 16.8 µM (active).
Regarding `O=Cc1ccc(Cl)c([N+](=O)[O-])c1`, the Potency result in assay [1], in assay [5] and in assay [8] was “inactive” throughout. For the same compound, the figures for the Potency in assay [2], in [3] and in [4] were 4.33 µM (active), 4.33 µM (active) and 3.06 µM (active), respectively.
For the compound `O=C(O)COCC(=O)O`, the Potency result in assay [1], in [2], in assay [3], in assay [4], in [5] and in assay [8] was “inactive” each time.
Regarding `CCCC(=O)OCCC(C)C`, the Potency result in assay [1], in assay [2], in [3], in [4], in assay [5] and in [6] was “inactive” in each case. Further, the Potency result in [8] and in [9] was “inactive” in each case. In addition, the result in [10] and in assay [7] was inactive.
As for `CCCc1nc(C)c2c(=O)[nH]c(-c3cc(S(=O)(=O)N4CCN(CC)CC4)ccc3OCC)nn12`, the Potency result in assay [1], in [2], in assay [3], in [4], in assay [5] and in assay [6] was “inactive” each time. In addition, the Potency entry in [8] and in [9] was “inactive” throughout.
On to `CCOCCn1c(N2CCCN(C)CC2)nc2ccccc21`, for which the Potency entry in assay [1], in assay [2], in [3], in assay [4], in [5] and in assay [6] was “inactive” throughout. Besides, the Potency entry in [8] and in [9] was “inactive” throughout. For the same compound, in [7], the compound was classed as inactive.
As to `Cc1ccccc1CCO`, the Potency entry in assay [1], in assay [2], in [3], in [4], in assay [5] and in assay [8] was “inactive” each time.
For `CCOc1ccc(NC(C)=O)cc1N`, the Potency result in assay [1], in [2], in assay [3], in assay [4], in [5] and in assay [8] was “inactive” throughout. In addition, the Potency result in assay [9] is “inactive”. Besides, the result in assay [10] and in [7] was inactive.
Regarding `COc1cc(CNC(=O)CCCC/C=C/C(C)C)ccc1O`, the Potency result in [1], in assay [2], in assay [3], in assay [4], in assay [5] and in [8] was “inactive” throughout.
On to `CCC[Si](OC)(OC)OC`, for which the Potency result in assay [1], in [2], in assay [3], in [4], in assay [5] and in [8] was “inactive” throughout. The Potency entry in [9] was “inactive”. Further, the call in assay [10] and in [7] was inactive.
As for `Cc1ccc(NC(=O)c2ccc(CN3CCN(C)CC3)cc2)cc1Nc1nccc(-c2cccnc2)n1`, the Potency entry in assay [1], in assay [5] and in assay [8] was “inactive” in each case. Also, the Potency is 15 µM (active) in [2], 11.9 µM (active) in assay [3] and 13.3 µM (active) in assay [4]. In assay [7], the outcome was inactive.
As to `O=C(O)c1ccc(O)c(O)c1`, the Potency entry in assay [1], in [2], in assay [3], in [4], in [5] and in assay [6] was “inactive” each time. Also, the Potency result in assay [8] and in [9] was “inactive” throughout. Besides, the call in assay [10] and in assay [7] was inactive.
With `O=C(Nc1ccccc1)c1cc([N+](=O)[O-])ccc1Cl`, the Potency entry in assay [1], in assay [5], in assay [8] and in assay [9] was “inactive” throughout. The Potency is 68.6 µM (active) in assay [2], 68.6 µM (active) in [3], 68.6 µM (active) in [4] and 24.5 µM (active) in assay [6]. In addition, the result in assay [10] and in assay [7] was inactive.
In the case of `OCCCO`, the Potency result in assay [1], in [2], in [3], in assay [4], in [5] and in assay [8] was “inactive” in each case. The Potency entry in assay [9] was “inactive”. In addition, the call in assay [10] and in assay [7] was inactive.
As to `O=C(OC1C[C@H]2CC[C@@H](C1)[N+]21CCCC1)C(O)(c1ccccc1)c1ccccc1` (stereo partly specified), the Potency result in assay [1], in assay [2], in [3], in assay [4], in assay [5] and in assay [8] was “inactive” in each case. Besides, the Potency result in assay [9] was “inactive”. Also, the compound was called inactive in [10] and in [7].
Take `CCOc1ccc2c(c1)C(C)CC(C)(C)N2` (stereo unspecified): the Potency entry in assay [1], in [5], in [8] and in assay [9] was “inactive” each time. For the same compound, the Potency in assay [2] was 27.3 µM (active); in [3] it was 54.5 µM (active); in assay [4] it was 48.6 µM (active). Also, the outcome in [10] and in assay [7] was inactive.
